Experimental data taken from PubChem BioAssay (NCATS).
“And” between values parts separate entries of the source, which are not always exact repeats. Equal entries are not always repeated. Records with an inconclusive call do not appear. Where a call stands in place of a potency, no number is given. A number with no mark means an inactive call. The source made the active and inactive calls. Calls come from the whole dose curve; as a rule, active = well fitted curve in the direction sought with a large enough effect; inconclusive = small, poorly fitted or top-dose-only effect, or another doubt; inactive = no such curve, though single readings can be large; an effect the other way counts as inactive or inconclusive.

Legend:
[1] = target: Cellular tumor antigen p53 (Homo sapiens) (UniProt P04637); assay: Primary qHTS for small molecule compounds that upregulate eGFP-tagged delta133p53alpha (in N-terminal) cells. (AID 2060322); details: NCI-H358 eGFP-delta133p53alpha fluorescence, 24 h; activation: hits give high values; note: nearly all actives have a fitted effect of over 75% in size; for activation: series mostly up to about 56 µM
Summary of the method: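 NCI-H358 cells pre-induced 24 h with 10 ng/ml doxycycline to express N-terminal eGFP-delta133p53alpha, then dosed 24 h at 37C without doxycycline; fixed, Hoechst-stained, GFP intensity by laser scanning cytometry, normalized to DMSO (0%) and 57.5 uM 5-azacytidine (100%).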

[2] = BET inhibitor-based combinations targeting novel dependencies in MECOM-rearranged (r) AML: SET-2 cell line (AID 2202231); details: SET-2 AML cells viability, CellTiter-Glo luminescence, 48 h; viability: hits give low values, concentration not given here; note: nearly all actives have a fitted effect of over 35% in size
Summary of the method: (§1)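 A 48 hr incubation preceded viability reading by CellTiter-Glo, with 15 min room-temperature development. Dose series had 11 points; normalization used DMSO and empty wells; AUC was computed and mean-centered per line as Z-AUC.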

[3] = BET inhibitor-based combinations targeting novel dependencies in MECOM-rearranged (r) AML: OCI-AML3 cell line (AID 2202232); details: Potency: OCI-AML3 viability; note: nearly all actives have a fitted effect of over 35% in size
Summary of the method: as §1

[4] = BET inhibitor-based combinations targeting novel dependencies in MECOM-rearranged (r) AML: MV-4-11 cell line (AID 2202233); note: nearly all actives have a fitted effect of over 45% in size
Summary of the method: (§2)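 Each compound is tested in an 11-point concentration series against 500 seeded cells/well for 48 hr. The luminescent viability signal is normalized to DMSO and blank wells, then reduced to AUC and a cell-line-centred Z-AUC.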

[5] = BET inhibitor-based combinations targeting novel dependencies in MECOM-rearranged (r) AML: HNT-34 cell line (AID 2202234); note: nearly all actives have a fitted effect of over 35% in size
Summary of the method: as §2

[6] = BET inhibitor-based combinations targeting novel dependencies in MECOM-rearranged (r) AML: UCSD-AML1 cell line (AID 2202235); note: nearly all actives have a fitted effect of over 40% in size
Summary of the method: as §2

[7] = BET inhibitor-based combinations targeting novel dependencies in MECOM-rearranged (r) AML: AML-191 cell line (AID 2202236; note: nearly all actives have a fitted effect of over 35% in size)
Summary of the method: as §1

[8] = BET inhibitor-based combinations targeting novel dependencies in MECOM-rearranged (r) AML: AML-194 cell line (AID 2202237; note: nearly all actives have a fitted effect of over 40% in size)
Summary of the method: as §1
Potency is the fitted concentration of half-maximal effect.

Cellular tumor antigen p53 (Homo sapiens), sequence (P04637 whole entry, looked up): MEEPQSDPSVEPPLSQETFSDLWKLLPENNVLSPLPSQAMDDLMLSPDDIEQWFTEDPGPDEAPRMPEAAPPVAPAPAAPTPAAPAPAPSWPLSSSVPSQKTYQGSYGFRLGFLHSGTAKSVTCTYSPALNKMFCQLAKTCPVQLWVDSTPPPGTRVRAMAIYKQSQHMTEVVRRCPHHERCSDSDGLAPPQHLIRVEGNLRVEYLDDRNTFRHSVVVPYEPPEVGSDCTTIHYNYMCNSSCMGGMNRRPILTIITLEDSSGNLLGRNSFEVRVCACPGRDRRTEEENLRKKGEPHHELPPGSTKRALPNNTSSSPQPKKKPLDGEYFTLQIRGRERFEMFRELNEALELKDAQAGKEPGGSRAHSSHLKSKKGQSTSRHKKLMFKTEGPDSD

SMILES	activation [1]	Potency [2]	Potency [3]	Potency [4]	Potency [5]	Potency [6]	Potency [7]	Potency [8]	viability [2] [%]	Potency [1]
CC(N[C@H]1CCCC[C@H]1NC(=O)c1ccc(Cl)cc1)c1cccc2ccccc12 (some centres undefined)	3.01%	26300 nM (active)	16600 nM (active)	13200 nM (active)	11800 nM (active)	11800 nM (active)	11800 nM (active)	8330 nM (active)	–	–
CCn1cc(C(=O)O)c(=O)c2cc(F)c(N3CCNCC3)cc21	-8.37% and 13.6%	–	inactive	inactive	inactive	inactive	inactive	inactive	96.1	–
Cn1cnc(=N)c2[nH]cnc21	10.7%	–	inactive	inactive	inactive	inactive	inactive	inactive	111	–
Cc1ccc2c(=O)c3cccc(CC(=O)O)c3oc2c1C	16.3%	–	inactive	inactive	inactive	inactive	inactive	inactive	108	–
CCCc1nc(C(C)(C)O)c(C(=O)O)n1Cc1ccc(-c2ccccc2-c2nn[nH]n2)cc1	-5.2%	–	inactive	inactive	inactive	inactive	inactive	inactive	116	–
O=C(O)c1cc(=O)[nH]c(=O)[nH]1	15.1% and 14.7%	–	inactive	inactive	inactive	inactive	inactive	inactive	111	–
N[C@@H](CC(=O)N1CCn2c(nnc2C(F)(F)F)C1)Cc1cc(F)c(F)cc1F	-12.2%	–	inactive	inactive	inactive	inactive	inactive	inactive	112	–
O=C(O)C1=CC(O)C(O)[C@H](O)C1 (some centres undefined)	16.4%	–	inactive	inactive	inactive	inactive	inactive	inactive	115	–
O=C(O)c1cn(-c2ccc(F)cc2)c2cc(N3CCNCC3)c(F)cc2c1=O	-9.7%	–	inactive	inactive	inactive	inactive	inactive	inactive	96.6	–
CN1CC[C@@H](c2c(O)cc(O)c3c(=O)cc(-c4ccccc4Cl)oc23)[C@@H](O)C1	–	525 nM (active)	263 nM (active)	468 nM (active)	468 nM (active)	417 nM (active)	372 nM (active)	417 nM (active)	–	217 nM (active)
NS(=O)(=O)c1cccc2c1C(=O)c1cccc(O)c1C2=O	-16%	2950 nM (active)	1660 nM (active)	332 nM (active)	1860 nM (active)	2090 nM (active)	2350 nM (active)	2630 nM (active)	–	–
Nc1cccc2c1C(=O)N(C1CCC(=O)NC1=O)C2=O (centres undefined)	28.8%	–	inactive	1.3 nM (active)	inactive	inactive	inactive	inactive	112	–
COC1CCC(N(C(=O)C2CCC(C)CC2)c2cc(C3=CCCCC3)sc2C(=O)O)CC1 (centres undefined)	-11.2%	–	inactive	inactive	inactive	inactive	inactive	inactive	113	–
CC(=O)OCCN1C(=O)c2c(C)nc3ccc(S(=O)(=O)N4CCOCC4)cc3c2C1=O	22.9%	–	inactive	inactive	inactive	inactive	inactive	inactive	121	–
CNC[C@H](O)[C@@H](O)[C@H](O)[C@H](O)CO	-10%	–	inactive	inactive	inactive	inactive	inactive	inactive	121	–
COCCCN1CCC(NC(=O)c2cc(Cl)c(N)c3c2OCC3)CC1	-6.16%	–	inactive	inactive	inactive	inactive	inactive	inactive	118	–
Cc1cc2cc3c(C)cc(=O)oc3c(C)c2o1	-5.86% and 16.7%	–	inactive	inactive	inactive	inactive	inactive	inactive	111	–
CS(=O)(=O)Oc1ccc2c(NC(N)=O)c(C(=O)c3ccc(Cl)cc3Cl)oc2c1	-14%	–	inactive	inactive	inactive	inactive	inactive	inactive	97.1	–
COc1ccc(S(=O)(=O)Nc2cc(-c3c(O)ccc4ccccc34)c(O)c3ccccc23)cc1	23.1%	11800 nM (active)	2630 nM (active)	833 nM (active)	1660 nM (active)	3720 nM (active)	1860 nM (active)	1660 nM (active)	–	–
Cc1ccccc1N1C(=O)c2cc(S(N)(=O)=O)c(Cl)cc2NC1C (centres undefined)	-15.9% and -14.5%	–	inactive	inactive	inactive	inactive	inactive	inactive	115	–

SMILES	activation [1]	Potency [2]	Potency [3]	Potency [4]	Potency [5]	Potency [6]	Potency [7]	Potency [8]	viability [2] [%]	Potency [1]
Nc1cc(C(Cl)=C(Cl)Cl)c(S(N)(=O)=O)cc1S(N)(=O)=O	44.6%	–	inactive	inactive	inactive	inactive	inactive	inactive	111	–
COCCCOc1cc(C[C@@H](C[C@H](N)[C@@H](O)C[C@H](C(=O)NCC(C)(C)C(N)=O)C(C)C)C(C)C)ccc1OC	-7.53% and 23.3%	–	inactive	inactive	inactive	inactive	inactive	inactive	124	–
CC(C)(C#N)c1cc(Cn2cncn2)cc(C(C)(C)C#N)c1	2.42%	–	inactive	inactive	inactive	inactive	inactive	inactive	107	–
Nc1ncnc2ccccc12	22.8%	–	inactive	inactive	inactive	inactive	inactive	inactive	115	–
Cc1noc(-c2ccc(CSCCC(=O)O)cc2)c1NC(=O)OC(C)c1ccccc1Cl (centres undefined)	-1.99%	–	inactive	inactive	inactive	inactive	inactive	inactive	114	–
CN1CCN2c3ncccc3Cc3ccccc3C2C1 (centres undefined)	-22.2%	–	inactive	inactive	inactive	inactive	inactive	inactive	102	–
N=c1ccn2c(n1)O[C@H]1[C@@H](O)[C@@H](CO)O[C@H]12	18.1%	1050 nM (active)	5250 nM (active)	1320 nM (active)	235 nM (active)	83.3 nM (active)	235 nM (active)	118 nM (active)	–	–
CC1(C)CCC2=C(O1)c1ccccc1C(=O)C2=O	-0.948%	18600 nM (active)	18600 nM (active)	18600 nM (active)	16600 nM (active)	9340 nM (active)	7420 nM (active)	26300 nM (active)	–	–
Cc1cnc(C(=O)O)c[n+]1[O-]	-19.2%	–	inactive	inactive	inactive	inactive	inactive	inactive	122	–
NCCCC(O)(P(=O)(O)O)P(=O)(O)O	36.7% and -7.88%	–	inactive	inactive	inactive	inactive	inactive	inactive	114	–
CCc1ccc(OCc2ccccc2C(=O)Nc2ccc3nc(C)cc(N)c3c2)cc1	45.3%	6610 nM (active)	8330 nM (active)	5900 nM (active)	4170 nM (active)	7420 nM (active)	7420 nM (active)	6610 nM (active)	–	–
COc1cc([C@@H]2c3cc4c(cc3[C@H](O)[C@H]3COC(=O)[C@@H]23)OCO4)cc(OC)c1OC	31.7%	1180 nM (active)	833 nM (active)	833 nM (active)	417 nM (active)	468 nM (active)	662 nM (active)	525 nM (active)	–	–
CC1(C)Cc2c(sc(NC(=S)NC(=O)c3ccccc3)c2C(=O)O)CO1	-34.5%	–	inactive	inactive	inactive	inactive	inactive	inactive	110	–
C=C(C)[C@@H]1CC[C@]2(C(=O)O)CC[C@]3(C)[C@H](CC[C@@H]4[C@@]5(C)CC[C@H](O)C(C)(C)[C@@H]5CC[C@]43C)[C@@H]12	7.46%	–	inactive	inactive	inactive	inactive	inactive	inactive	115	–
Nc1ccc(S(N)(=O)=O)cc1	-29.9% and 4.8%	–	inactive	inactive	inactive	inactive	inactive	inactive	93.8	–
NC(=O)c1cccnc1	-14.2% and 9.71%	–	inactive	inactive	inactive	inactive	inactive	inactive	106	–
O=C(/C=C\n1cnc(-c2cc(C(F)(F)F)cc(C(F)(F)F)c2)n1)NNc1cnccn1	24.8%	742 nM (active)	1180 nM (active)	525 nM (active)	934 nM (active)	372 nM (active)	468 nM (active)	372 nM (active)	–	–
N#Cc1cc(NC(=O)Nc2nnc(-c3ccncc3)s2)ccc1-c1cn[nH]c1	-26.3%	–	inactive	inactive	inactive	inactive	inactive	inactive	111	–
C[C@H](NC(=O)c1sccc1OCc1ccc(Cl)cc1)c1ccccc1	16.4%	16600 nM (active)	inactive	13200 nM (active)	inactive	inactive	inactive	inactive	–	–
c1cc(-c2cnn3cc(-c4ccc(OCCN5CCCCC5)cc4)cnc23)ccn1	46.6%	8330 nM (active)	8330 nM (active)	83.3 nM (active)	1660 nM (active)	9340 nM (active)	–	9340 nM (active)	–	–
